# Screening results: PubChem, National Center for Advancing Translational Sciences (NCATS)
# Rows were chosen to be rich in hits. Some 2.8% of all compounds tested hit in one or more screens of this group.
# LDHA block: blocks human lactate dehydrogenase A | 480,000 compounds, 0.15% hits | activity change, % (values are at about 110 or 230 µM) | AID 1347041 | purified LDHA, NADH/diaphorase-resazurin fluorescence; stronger effect = lower value; in the data active = activity change below about -30%; inconclusive = mostly about -25% to -30%;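 note: plate controls were DMSO wells for no effect and wells without enzyme for full effect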
#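 Human LDH5 (2 nM) was incubated with 0.06 mM NADH and 0.2 mM pyruvate for 5 min at room temperature in Tris pH 7.4. Remaining NADH was coupled through diaphorase/resazurin, and resorufin fluorescence was read at 0 and 20 min.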
# PI4K2A inh: inhibitors of human PI4K2A. Q9BTU6. purified PI4K2A, ADP-Glo luminescence, 1 h; stronger effect = lower value. activity change, negative = inhibition, % at 76.9 µM. 420,000 compounds, 0.13% hits; in the data active = activity change below about -50%; inconclusive = mostly about -30% to -49%;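 note: -100% = wells without enzyme as full effect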
# Target sequence (Q9BTU6 whole entry, looked up): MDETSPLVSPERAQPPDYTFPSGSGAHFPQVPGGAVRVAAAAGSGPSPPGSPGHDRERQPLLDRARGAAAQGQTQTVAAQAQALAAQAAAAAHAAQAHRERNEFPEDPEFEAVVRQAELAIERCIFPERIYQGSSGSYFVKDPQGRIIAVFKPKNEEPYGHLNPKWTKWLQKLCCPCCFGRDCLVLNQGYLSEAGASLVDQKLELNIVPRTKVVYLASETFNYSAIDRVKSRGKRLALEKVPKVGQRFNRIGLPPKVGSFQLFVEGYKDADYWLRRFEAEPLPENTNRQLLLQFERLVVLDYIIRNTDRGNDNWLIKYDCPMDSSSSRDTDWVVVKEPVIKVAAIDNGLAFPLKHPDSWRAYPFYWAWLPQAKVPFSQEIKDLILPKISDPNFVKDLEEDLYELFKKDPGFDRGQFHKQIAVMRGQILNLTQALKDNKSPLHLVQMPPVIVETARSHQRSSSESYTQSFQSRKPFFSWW
#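 In this quantitative HTS, ADP production by PI4K2A was quantified luminescently after 1 h at ambient temperature; 100 microM adenosine served as plate-quality control.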
# RGS4 inh: inhibitors of human regulator of G protein signaling 4. P49798. Transcreener GDP fluorescence polarization, RGS4-accelerated GTP hydrolysis. Potency, µM (doses to about 114 µM), for the others: at the top dose activity change, negative = inhibition, usual class: inhibitors. 390,000 compounds, 0.039% hits; active = well fitted inhibition curve with a large enough effect; inconclusive = small, poorly fitted or top-dose-only effect; inactive = no such curve, though single readings can be large or run the other way; note: potency is the fitted concentration of half-maximal effect; % is set by controls: 0 for no effect and ±100 for the full control effect; nearly all actives have a fitted effect of over 75% in size
# Target sequence (P49798 whole entry, looked up): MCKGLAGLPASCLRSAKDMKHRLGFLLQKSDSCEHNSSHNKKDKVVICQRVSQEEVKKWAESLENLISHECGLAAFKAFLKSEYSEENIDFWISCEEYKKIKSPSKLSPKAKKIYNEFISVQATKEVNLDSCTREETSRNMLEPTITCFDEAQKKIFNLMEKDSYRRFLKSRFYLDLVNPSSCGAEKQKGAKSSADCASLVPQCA
#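 MLSMR compounds (23 nl, pin-transferred) preincubated 10 min at room temperature with a 500nM (2x) first reagent, then RGS4 at 900nM (2x) plus Transcreener GDP mix added; fluorescence polarization (620/688 nm) read before and after 90 min at 30 °C.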
# D3 antag: blocks the human D3 dopamine receptor. P35462. D3R cells, DiscoveRx beta-arrestin luminescence, antagonist mode; stronger effect = lower value. max response, negative = inhibition, %. 360,000 compounds, 2.5% hits; in the data active = max response below about -50%; inconclusive = no clear call, values can overlap the other calls; note: % is set by controls: 0 for no effect and ±100 for the full control effect
#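 Cells plated overnight at 1500 cells/well, then exposed to library compounds with dopamine controls for 90 minutes at 37 degrees C. DiscoveRx reagent added for 30–60 minutes at room temperature; luminescence read, quantitative HTS format.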
# pAkt inh: Akt phosphorylation inhibition; activity change, % for hits at 50 µM; 360,000 compounds, 0.32% hits; AID 651550; Neuro2A IGF-stimulated pAkt S473 HTRF, 20 min; stronger effect = lower value; in the data active = activity change below about -80%; inconclusive = mostly about -51% to -80%; note: % is set by controls: 0 for no effect and ±100 for the full control effect
#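 Neuro2A cells in DMEM with 0.5% FBS, overnight at 37 deg C, given compound at single 50 µM final, then IGF (6 nM final) for 20 min at 37 deg C. Lysed; phospho-Akt Ser473 by HTRF after 24 h, 665/615 ratio.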
# DRD3 agonist: agonists of human D3 dopamine receptor. P35462. D3R DiscoveRx beta-arrestin cells, luminescence, 90 min. max activation, %. 410,000 compounds, 0.58% hits. AID 652048; in the data active = max activation above about 30%; note: 0% is about no effect
#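 Agonist-mode cell screen: cells plated at 1500/well and incubated overnight at 37 °C, then exposed to library compounds for 90 min at 37 °C. Detection reagent was added for 30–60 min at room temperature, and luminescence was read.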
# Starred values were filed as active, the others as inactive; i = inactive; ? = inconclusive; · = no result shown; ! = a repeat was not active; [ ] = dose if it differs, or a comment.
SMILES,LDHA block,PI4K2A inh,RGS4 inh,D3 antag,pAkt inh,DRD3 agonist
Cc1cccc(NC(=O)CCC2CCCC2)c1C,2,·,·,·,·,·
Cc1ccc(CSc2nc3c(cc2C#N)CCC3)cc1,-1,0,2%,17,-85%*,8
Cc1cc(C)c(NC(=O)CC2CCCC2)c(C)c1,-3,·,·,·,·,·
CCC(C)n1nnc2c(=O)oc3ccccc3c21 (stereo not drawn),-2,-8,-11%,3,-92%*,-5
Cc1cc(C)c2c(CN(C)Cc3ccccc3)cc(=O)oc2c1,-8,0,·,-1,i,1
Cn1c(=O)c2[nH]c(Cc3cccc4ccccc34)nc2n(C)c1=O,-1,-1,3%,30,i,36*
CC(C)c1c(C(=O)N/N=C/c2cccc(OCc3ccccc3)c2)nnn1-c1nonc1N,-15,0,14%,45,i,40*
Cn1c(-c2ccccc2)cc2ccccc21,-3,-5,-28%,18,i,4
O=C(NCCCN1CCC(Cc2ccccc2)CC1)C1CCN(S(=O)(=O)N2CCC3(CC2)OCCO3)CC1,-5,3,25%[56.9 µM],7,i,-5
CCOC(=O)C1=C(CN2CCN(c3ccccn3)CC2)NC(=O)NC1c1cccc(OC)c1OC (stereo not drawn),-3,·,·,·,·,·
COC(=O)C1=NN(c2ccccc2)C2(S1)SC(C(C)=O)=C(C)N2c1ccccc1 (stereo not drawn),1,-3,-23%,-18,-138%*,-3
COc1ccc([C@H]2CC(=O)C=C(c3cccc4c3Oc3ccccc3S4)C2)cc1OC,0,4,-2%,145,i,75*
Cc1ccccc1C(=O)Nc1cccc(C(=O)N/N=C/c2cc(Cl)cc([N+](=O)[O-])c2O)c1,-4,-18,-20%,-52*,i,-11
O=C(NC(c1ccccc1)c1ccsc1)C1CCN(CCOc2ccc(Cl)cc2Cl)CC1 (stereo not drawn),-7,-3,·,56,i,52*
CCn1cc(/C=C(/C#N)S(=O)(=O)c2ccccc2)cn1,-5,6,-17%,-20,i,22
COc1cc2cc(C(=O)NCC(=O)Nc3ccc4c(c3)OCO4)[nH]c2c(OC)c1OC,-1,·,·,·,·,·
Cc1ccc(C(=O)NCCN2C3=NC[C@@H](Cc4ccccc4)N3C[C@H]2Cc2ccc(O)cc2)cc1Br,0,0,-10%,-58*,i,-15
CCCCC1C(=O)N(c2ccccc2)N(c2ccc(O)cc2)C1=O (stereo not drawn),-5,0,-107%,-74*,i,-9
CCOC(=O)CCC(NC(=O)c1cncc(O)c1)C(=O)OCC (stereo not drawn),-7,-2,-8%,-65*,i,-1
COc1ccc(-n2nnnc2S(=O)(=O)Cc2ccc(C(=O)O)cc2)cc1,3,64,-32%,36,i,5
COc1ccc(/C=C/C(=O)c2ccc(C3CCCCC3)cc2)cc1O,10,·,·,·,·,·
O=C(Nc1ccc(-n2cccn2)c(F)c1)C1CCCN(C(=O)c2ccoc2)C1 (stereo not drawn),-31*,·,·,·,·,·
Cc1cccc(Oc2ccc3[nH]c(C(=O)NCc4ccco4)cc3c2)c1,4,·,·,·,·,·
Oc1ccc(Nc2ccccc2F)c2cccnc12,53,-52*,·,·,·,·
Cc1ccc(OCCC(=O)Nc2ccc3c(c2)OCCCO3)cc1,-4,2,-24%,3,i,-2
SMILES,LDHA block,PI4K2A inh,RGS4 inh,D3 antag,pAkt inh,DRD3 agonist
O=C1O[C@@H](c2ccccc2)C[C@@H](O)[C@H](O)CCCc2ccccc21,6,-9,·,-55*,i,-13
COc1ccc(C)cc1NC(=O)NCCC1=CCCCC1,-2,5,10%,-72*,i,-30
CCc1ccc(-c2nc(CSCC(=O)NCc3cccs3)c(C)o2)cc1,-14,·,·,·,·,·
Cc1ccc(-n2c(C3CC3c3ccc(Cl)cc3)n[nH]c2=S)cc1 (stereo not drawn),8,2,?,-61*,·,2
CCOC(=O)N1CCC(=C2c3ccc(Cl)cc3CCc3cccnc32)CC1,-3,1,-4%[56.9 µM],126,i,52*!
Cc1ccc(N2CCN(CC(O)COc3ccccc3)CC2)cc1 (stereo not drawn),-8,3,-2%,-54*,i,-17
O=C1C(Cl)=C(NCCc2ccccc2)C(=O)c2ccccc21,55,-10,?,-71*,i,-13
NC(=O)c1c(NC(=O)c2ccco2)sc2c1CCCC2,-3,·,·,·,·,·
Cc1cccc(-n2c(SCC(=O)N3CCCC3)nc3n[nH]c(C)c3c2=N)c1,-4,-7,13%,15,-104%*,13
COc1ccc(Cl)cc1-c1nc(-c2ccc(NC(=O)c3ccncc3)cc2)no1,-4,-3,-54%,11,i,-2
O=C1/C(=C/c2ccc(OC(F)F)cc2)CCc2ccccc21,13,·,·,·,·,·
CC(=O)Nc1ccc(S(=O)(=O)N2CCN(c3ccc(NCc4ccccc4)nn3)CC2)cc1,1,·,·,·,·,·
NS(=O)(=O)c1ccc(N=Nc2c[nH]c(=O)c(O)c2)cc1,50,-62*,?,-66*,i,-11
Cc1nn(CN2CCN(S(=O)(=O)c3ccc(Cl)cc3)CC2)c(=O)c2ccccc12,-3,·,·,·,·,·
Cn1nc(C(=O)OCC(=O)Nc2ccc(Cl)cn2)c2ccccc2c1=O,-3,·,·,·,·,·
Cc1c(CC(=O)NCCCC(=O)O)c(=O)oc2cc3occ(-c4ccccc4)c3cc12,-5,-1,10%[56.9 µM],-21,i,-6
CN(Cc1ccccc1Br)C(=O)Cn1c(Cl)nc2c1c(=O)n(C)c(=O)n2C,5,·,·,·,·,·
O=Cc1ccc(N2CCCC2)c(F)c1,0,-3,22%,11,i,-2
